Pf apPOL block – Pf-apPOL DNA polymerase inhibition; Recombinant Pf-apPOL, molecular beacon fluorescence, 1.5 h; inhibition, % at 10 µM; 210,000 tested, 0.25% active; AID 1794808
mHTT-CaM PPI inh – inhibitors of human mutant huntingtin-calmodulin interaction. AID 1671202. P42858. inhibition, % at 15 µM. 190,000 tested, 3.6% active. AlphaScreen His-mHTT/GST-CaM binding, luminescence;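 further: 0% = both proteins with DMSO and 100% = one protein alone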
* marks the source's active call; other numbers are inactive results; i = inactive; . = no result shown; ! = repeats disagree. Most compounds without a hit are left out; they make up all but 3.5% or so of the library. No stated cut-off is given here; in the data, active means inhibition above about 50%; inactive means the rest.

SMILES	Pf apPOL block	mHTT-CaM PPI inh
COC(=O)Nc1ccc(S(=O)(=O)Nc2cc(C(C)C)c(O)c(C(C)C)c2)cc1	1	56*
Cc1ccc(C)c2c(OCC(=O)N(c3ccccc3)C3CCCCC3)ccnc12	-7	.
Cc1ccc(C(=O)CN2C(=C(O)c3ccccc3)C(=O)c3ccccc3S2(=O)=O)c(C)c1	-7	59*
O=[N+]([O-])c1cc2c(cc1C1NN=C(c3ccccc3)S1)OCO2 (stereo unspecified)	-9	52*
COc1cccc(CC(=O)NNC(=O)c2ccc3nccnc3c2)c1	-2	.
COc1ccc(C2N(c3ccc(Cl)cc3)C(=O)C3CCCN32)cc1 (stereo unspecified)	-3	-6
O=C(c1ccco1)N1CCc2nc3cc(-c4ccccc4Cl)[nH]n3c(=O)c2C1	-1	2
CCc1nc(SCC(=O)c2ccc(O)cc2O)n[nH]1	-4	71*
Cc1ccnc(Nc2nc(-c3ccc4c(c3)OCO4)cs2)c1	-1	56*
Cn1c(=O)c2nc(-c3cccc(Cl)c3)oc2c2ccccc21	-2	0
O=C(O)c1ccc(NCc2ccc3c(c2)OCO3)cc1	5	-3
CCOc1ccccc1NC(=O)CC(C)c1ccccc1 (stereo unspecified)	0	-16
O=C(Nc1nnc(C2CC(=O)N(c3ccc(F)cc3)C2)o1)c1ccccc1 (stereo unspecified)	2	12
OC(c1n[nH]c(=S)n1-c1ccccc1)C(O)c1n[nH]c(=S)n1-c1ccccc1 (stereo unspecified)	.	-3
Cc1ccccc1NC(=O)CN(C)S(=O)(=O)c1ccc2[nH]c3c(c2c1)CCCC3	-4	14
CCOc1ccc(NC(=O)C2CC(=O)N(CCc3c[nH]c4ccc(Cl)cc34)C2)cc1 (stereo unspecified)	2	99*
CC(Oc1ccccc1)C(=O)NCCc1ccc(S(N)(=O)=O)cc1 (stereo unspecified)	86*	25
CCCCN1CCc2nc(Nc3ccc(OC)cc3)ncc2C1	-4	52*
Cc1cccc(C2SC(=O)NC3=C2C(=O)c2ccccc23)c1 (stereo unspecified)	1	22
Cc1cccc(-c2cnc(N3CCC(C(=O)Nc4ccc(F)cc4)CC3)nc2)c1	1	100*
c1ccc(N2N=C3N(c4ccccc4)C2N3c2ccccc2)cc1	.	77*
Cc1ccc(O)c(NC(=O)C2CC(c3c(F)cccc3Cl)=NO2)c1 (stereo unspecified)	0	2
Oc1cccc(CN2CCCn3cccc3C2c2ccc(F)cc2)c1O (stereo unspecified)	2	98*
CC(CN1CCC(C(=O)N2CCCC2)CC1)c1ccccc1 (stereo unspecified)	-7	3
O=C(O)CCCC(=O)Nc1nccs1	6	3
SMILES	Pf apPOL block	mHTT-CaM PPI inh
O=C(Nc1ccc(S(=O)(=O)Nc2nccs2)cc1)Nc1ccc(Cl)c(Cl)c1	-3	78*
NC(=O)Cn1nc2c3c(cccc3c1=O)-c1ccccc1-2	61*!	1
COc1cccc(C=C2SC(=S)N(C(C(=O)O)C(C)C)C2=O)c1OC (stereo unspecified)	-20	26
O=C(CN1C(=O)C(=O)c2ccccc21)NCc1ccccc1	-2	0
CCOc1ccccc1N1CC(C(=O)Nc2c(CC)cccc2CC)CC1=O (stereo unspecified)	4	2
CC(=O)[C@]1(O)Cc2c(O)c3c(c(O)c2[C@@H](O[C@H]2C[C@H](N)[C@H](O)[C@H](C)O2)C1)C(=O)c1ccccc1C3=O	50*	.
Cc1cccc(NC(c2ccccc2)c2ccc3ccc(C)nc3c2O)n1 (stereo unspecified)	-1	77*
Fc1cccc(F)c1CN1CCCCC1	-4	-5
C=CCn1c(=N)c(C(=O)NCc2ccco2)cc2c(=O)n3cc(C)ccc3nc21	-6	1
N/C(=N\OC(=O)Oc1ccccc1)c1ccncc1	-9	i
CCN(CC)C1C(=O)Nc2ccc(Cl)cc2C1c1ccccc1 (stereo unspecified)	7	95*
C=CCNC(=O)c1c[nH]c2ccc(S(=O)(=O)N(CC)c3ccc(F)cc3)cc2c1=O	-10	15
C=CCNC(=O)c1nnc(N2CCCC2)c2ccccc12	-24	8
Cn1nc(COCc2ccccc2)c2c1CCN(S(=O)(=O)c1ccccc1)C2	0	27
COCC(=O)N1CCCC(COc2cccc(C(=O)NC3CC3)c2)C1 (stereo unspecified)	5	-7
OCCCNCC(O)Cn1c2c(c3cccc(Cl)c31)CCCC2 (stereo unspecified)	-1	21
COc1ccc2c(c1)C(C)(C)C1(C=Cc3cc([N+](=O)[O-])cc(OC)c3O1)N2C (stereo unspecified)	3	61*
O=C(Cn1c(=O)n(-c2ccccc2)c2ncccc21)NC1CCCCCC1	0	0
COc1ccc(-c2ccc(CN3C(C(C)C)C(=O)N(Cc4cn(Cc5ccco5)nn4)CCS3(=O)=O)cc2)cn1 (stereo unspecified)	-27	38
O=C(NCc1ccccn1)c1ccc(NC(=O)C2CC2)cc1N1CCCCCC1	-3	37
CCN(CCNC(=O)CN1C(=O)/C(=C/c2ccccc2F)Sc2ccccc21)c1ccccc1	1	17
CCCn1c(N2CCC(C(=O)N3CCCCC3)CC2)nc2ccccc21	-7	-1
COc1cc(/C=c2\sc3nc(-c4ccccc4Br)nn3c2=O)cc(OC)c1OC	3	5
N#CCSc1sc2c(O)cc(=O)[nH]c2c1C#N	.	-1
CC1(C)CCN2CCC(C)(C)c3c(O)ccc1c32	-4	71*
SMILES	Pf apPOL block	mHTT-CaM PPI inh
CCOCCCNC(=O)N1CC(CC)Oc2ccc(C)cc21 (stereo unspecified)	-6	-1
CCCn1c(C(=O)N2CCOCC2)cc2sc(Br)cc21	-13	24
COc1cc(C=C2C(=O)c3ccccc3C2=O)ccc1OCc1ccc(C(=O)O)cc1	3	6
COc1ccc(CC(=O)N2CCCC2c2cccc(F)c2)cc1OC (stereo unspecified)	-4	15
O=C(c1cnccn1)N1CCCC(Nc2ncnc3c2CCC3)C1 (stereo unspecified)	-4	-11
CCCNC(=O)c1cncc(-c2ccc(F)cc2F)c1	62*	12
COC(=O)c1ccc(Cl)cc1NC(=O)N1CCN(C)c2ccccc21	-3	48
CCOc1cc(C=O)cc(Cl)c1OCC(=O)O	-15	3
COc1ccc([C@H]2C[C@@H](O)[C@H](n3cc(C4CC4)nn3)CN2Cc2cccs2)cc1	-3	12
CCOc1ccccc1NC(=O)N1CCn2cccc2C1C (stereo unspecified)	2	2
CN(C)c1ccc(CN2CCc3nc(Nc4ccc5c(c4)OCCO5)ncc3C2)cc1	-1	39
O=C(C(c1ccccc1)c1ccccc1)N1CCN(c2ccc(F)cc2)CC1	0	64*
Nc1ccc2nc(Cc3nc4ccc(N)cc4[nH]3)[nH]c2c1	-6	79*
C=C(C)Cn1c(C(=O)N2CCN(C)CC2)cc2sc(C)cc21	-6	8
O=C1CCCC2=C1C(c1ccc(Br)cc1)C1C(=O)c3ccccc3C1=N2 (stereo unspecified)	-1	69*
CCc1nnc2c(Oc3cccc(OC)c3)nc3ccccc3n12	6	-1
